Measurements: the supplement of paper PMC10681739

target: T1, ETS1 (UniProt P14921); experiment: TF binding intensity (PBM fluorescence), negative control probe (arbitrary fluorescence units); higher = stronger binding
T1 sequence: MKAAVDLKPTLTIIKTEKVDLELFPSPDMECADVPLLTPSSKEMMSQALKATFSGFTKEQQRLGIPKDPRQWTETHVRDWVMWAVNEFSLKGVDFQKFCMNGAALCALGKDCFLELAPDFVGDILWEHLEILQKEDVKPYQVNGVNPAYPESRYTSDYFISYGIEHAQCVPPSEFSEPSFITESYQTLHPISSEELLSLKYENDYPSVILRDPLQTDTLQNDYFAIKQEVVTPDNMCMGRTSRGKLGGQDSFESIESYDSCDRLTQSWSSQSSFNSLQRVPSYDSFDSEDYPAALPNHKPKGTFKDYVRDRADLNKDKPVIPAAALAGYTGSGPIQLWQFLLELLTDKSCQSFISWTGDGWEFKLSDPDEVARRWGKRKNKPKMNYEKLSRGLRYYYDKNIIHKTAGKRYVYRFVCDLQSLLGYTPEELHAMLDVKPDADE
Protocol: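 gcPBM negative-control 36-bp genomic probes lacking TF binding sites. Each was incubated with recombinant human ETS1 or RUNX1 alone and detected by antibody fluorescence. Values are medians over replicate spots (4 spots for the ETS1-RUNX1 arrays, 3 for the ETS1-ETS1 array). The probes sit in constant array flanks that are not printed.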

| Sequence | TF binding intensity |
| --- | --- |
| AGTCTAGTTTTGCTCTTTAAAATCACCATCTGTATC (protein concentration 10 nM) | 138 |
| GCTATCTATTTTAATTAGCTAAGATTGCTATTAATA (protein concentration 10 nM) | 106 |
| AGTATGAGTTTGAATACACAGAACCTTTCTCATTCT (protein concentration 10 nM) | 106 |
| AGACTGCATACTTATAAAGTGGAGTATGCAGATAAT (protein concentration 10 nM) | 119 |
| GGCTGGTAGAAATACTGCGGCTAATAAAGGCGTGGA (protein concentration 1 nM) | 425 |
| AAGTTAATGAGATATTGTGGTTGTTTGTGTTTGGTT (protein concentration 1 nM) | 477 |
| CTTTCTAAAGAGAAAAGCTCCTTTGTACCACGTGTC (protein concentration 10 nM) | 103 |
| CCCTTCGCCATTGCAGCCATGCCACCCCTCCTTCTC (protein concentration 10 nM) | 149 |
| GAAATCACGGGACCCCGAGCGGTTGGAGATCTGCCA (protein concentration 10 nM) | 91.7 |
| GCTGGGAGACAGAGCCAGACACTGTCTCAAAAAAAA (protein concentration 10 nM) | 110 |
| GTTTCTTATAAGCAGAAACACTAACAAAGGACAGCG (protein concentration 10 nM) | 146 |
| AATATCTACAGGGCTCACTCTCCCATGCTCTTCAGG (protein concentration 10 nM) | 108 |
| ATAAAACACAGTGTACAGTGACCTTTTAATCACAAC (protein concentration 10 nM) | 132 |
| CCTCGGGGGCCAATGTGTGCCTGTGGTGTGCGATTC (protein concentration 10 nM) | 121 |
| CTTCAAAGGCCCCGCATTAGCTGGGGTCGATCCAGA (protein concentration 10 nM) | 154 |
| TCCTGTAAGGACATTTTGTGCCTTCTCCCATGATGA (protein concentration 10 nM) | 97.8 |
| CATTAGATTCTCATAAGGAGCATAACCTAGATCCCT (protein concentration 10 nM) | 104 |
| CCTGCCTCATTTGCTCACGGGCTCCCTCCCTCAAGG (protein concentration 10 nM) | 113 |
| CATAGTTGCACCTGGTCTACTTTGCTGTCAATTTGT (protein concentration 10 nM) | 126 |
| GATAGACATATAAAAACCACAAAAATCAAAACTGCA (protein concentration 1 nM) | 485 |

| Sequence | TF binding intensity |
| --- | --- |
| GTGAATTCAAAACAACCCACAGTTTTAATTCTCTGT (protein concentration 1 nM) | 452 |
| TTTCTTCACACCACAAGCAGAGAGCAGCGAGAGAGA (protein concentration 10 nM) | 136 |
| ATATATAGTAACCACATGATTAATAATAATAATGCA (protein concentration 10 nM) | 119 |
| CACAATAAAGCCGCAACCGCAGGAGGCAGAAGGGTG (protein concentration 1 nM) | 793 |
| CGCCAGGGGGAGCAACAGAAATCCACACCAGGGAAG (protein concentration 10 nM) | 173 |
| TCCTCAGGGACGTGTGAGAACCTGGCTAGGCAAGAG (protein concentration 10 nM) | 135 |
| TCCAGAAGCAGAGGCTGAGAGAGGGATTCTTGTGCC (protein concentration 10 nM) | 112 |
| TTGTGTTCTTATCAAATTATTAAGATTTTAGGTGAG (protein concentration 10 nM) | 133 |
| CCGACACTCCATGAGTTAGTTCAGTCCTCTGACACC (protein concentration 10 nM) | 150 |
| TCTTTATCTGTCAGTACCACACTGTCTATTCTCCCA (protein concentration 1 nM) | 502 |
| CACCTCCTAAACAAAGCCGCATAGGTGATGGTGATG (protein concentration 1 nM) | 463 |
| CCAGTGCCCTTGAAATGAAATGGGACTTGCAAGGAG (protein concentration 10 nM) | 121 |
| AAAGGCAGATCTCCAAATCTCCAGGCCTGCTCGTTG (protein concentration 10 nM) | 96.1 |
| TATCTTTATCATGATCCATTAAAGATGACAGAACTA (protein concentration 10 nM) | 127 |
| ACATCTCATGGTTTTAAAGTAAATGAATTAAAAGTC (protein concentration 10 nM) | 116 |
| TGAATGAGTCTTTTTTTGGCCATCTCTTTATGATTA (protein concentration 10 nM) | 132 |
| AGAAGCTTGGCTTGGTCTGCGCCTCCTCCCGTGCCT (protein concentration 10 nM) | 101 |
| TGATTTCTTAAGCCAACCTCAAAAAAAAAAAAAGAG (protein concentration 1 nM) | 596 |
| ATGGCTGGGTCAGAGCGGCCTGTCAGCCCGGCTGGA (protein concentration 10 nM) | 98 |
| GTTAGAATGCAACCTTTTGACTTATATCTTTTCCCC (protein concentration 10 nM) | 140 |
